Shown are actives, neighbours in structure and some others; about 7.5% of the full set was active somewhere.
NPC1 prom act – activators of NPC1 promoter | Potency, µM (doses to about 9.22 µM), for inactives: top-dose activation, most hits filed as activators | Huh7 NPC1 promoter luciferase reporter, 24 h | AID 485313 | hit rate 2.4% among 320,000; also: % of control where 0% means no effect; nearly all actives have a fitted effect of over 60% in size
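Stably transfected Huh7 (NPC1 promoter→luciferase), 1500 cells/well in Opti-MEM + 10% FBS, 2 h settle, then compound 24 h at 37 °C. Luminescence after 10 min with Amplite reagent.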
ELG1 genotox – induces genotoxicity in HEK293T cells with luciferase-tagged ELG1; HEK293T ELG1-luciferase reporter, luminescence, 16 h; Potency, µM (highest dose often 46 µM), without a hit: at the top dose activity change, positive = activation, most hits filed as activators; hit rate 1.3% among 330,000; also: % of control where 0% means no effect; nearly all actives have a fitted effect of over 60% in size
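16 hr compound incubation (37 °C, 5% CO2) of HEK293T cells carrying luciferase-tagged ELG1; luciferase then measured by ONE-Glo luminescence after 30 min at RT.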
SMN2 splice enh – SMN2 splice variant enhancement. HEK293 SMN2-luciferase splicing reporter, luminescence, 30-36 h. Potency, µM (titrated, usually from 46.1 µM), without a hit: top-dose activity change, positive = activation, usual class: activators. hit rate 2.8% among 210,000; also: % of control where 0% means no effect; nearly all actives have a fitted effect of over 55% in size
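qHTS luciferase splicing reporter: luminescence rises when SMN2 exon 7 is included in transfected HEK293 cells. Compound exposure lasted 30-36 h at 37C, with 4.5 mM final sodium butyrate as control, followed by a ONE-Glo read.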
Rab9 promoter act – activators of Rab9 promoter; Huh7 Rab9 promoter-luciferase reporter, luminescence, 24 h; Potency, µM (series often up to 9.22 µM), for the others: at the top dose activation, negative = inhibition, most hits filed as activators; hit rate 2.8% among 320,000; also: % of control where 0% means no effect; nearly all actives have a fitted effect of over 60% in size
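Measured in stably transfected Huh7 cells bearing a Rab9 promoter–luciferase construct: 24 h compound treatment at 37 °C, followed by luminescence detection.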
Luc counter – Kinase-Glo luciferase inhibition (counter-screen). Q27757. Kinase-Glo luciferase, ATP luminescence, 8 min. Potency, µM (doses to about 38.3 µM), without a hit: at the top dose activity change, negative = inhibition, usual class: inhibitors. hit rate 0.28% among 200,000; also: % is scaled to controls: 0 for no effect and ±100 for the full control effect; nearly all actives have a fitted effect of over 60% in size
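Substrate mix (final 50 mM imidazole pH 7.2, 50 mM KCl, 7 mM MgCl2, 10 uM ATP, 0.01% Tween 20, 0.05% BSA) plus pin-tool compound, then Kinase-Glo detection mix; 8 min ambient, luminescence read.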
FLuc modulator – firefly luciferase modulation, counter-screen for miR-21 project; purified FLuc, Km substrates, luminescence inhibition; Potency, µM (highest dose often 57.5 µM), without a hit: top-dose activity change, negative = inhibition, actives largely listed as inhibitors; hit rate 6.9% among 360,000;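 also: plate controls were vehicle for no effect and reference inhibitor for full effect; nearly all actives have a fitted effect of over 55% in size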
Target sequence (P08659 whole entry, looked up): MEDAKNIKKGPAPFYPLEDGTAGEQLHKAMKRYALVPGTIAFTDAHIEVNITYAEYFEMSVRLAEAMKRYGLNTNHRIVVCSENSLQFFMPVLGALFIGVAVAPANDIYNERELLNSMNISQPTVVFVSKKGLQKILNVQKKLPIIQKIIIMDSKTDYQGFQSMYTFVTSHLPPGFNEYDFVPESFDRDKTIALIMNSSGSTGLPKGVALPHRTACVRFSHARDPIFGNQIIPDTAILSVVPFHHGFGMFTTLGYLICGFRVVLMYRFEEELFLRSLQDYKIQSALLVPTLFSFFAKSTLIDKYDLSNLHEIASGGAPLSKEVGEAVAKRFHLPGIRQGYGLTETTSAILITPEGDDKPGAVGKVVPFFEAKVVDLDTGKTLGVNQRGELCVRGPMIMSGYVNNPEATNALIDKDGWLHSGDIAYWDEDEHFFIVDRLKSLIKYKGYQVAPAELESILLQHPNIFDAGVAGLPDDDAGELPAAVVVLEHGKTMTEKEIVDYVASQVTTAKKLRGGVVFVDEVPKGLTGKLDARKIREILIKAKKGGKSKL
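Purified P. pyralis luciferase (10nM final) with 10uM D-luciferin and 10uM ATP (Km levels) in 50mM Tris acetate pH 7.5, 10mM Mg acetate, 0.01% Tween-20, 0.05% BSA; qHTS 6-point titration, ~60 µM downward; luminescence read.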
* marks the source's active call; other numbers are inactive results; ? = inconclusive; . = not tested or not shown; [ ] = another dose, or the depositor's remark. Calls follow the shape of the dose curve; as a rule, active = well fitted curve in the direction sought with a large enough effect; inconclusive = small, poorly fitted or top-dose-only effect, or another doubt; inactive = no such curve, though single readings can be large; an effect the other way counts as inactive or inconclusive. Potency is read from the fitted curve at half-maximal effect.

SMILES	NPC1 prom act	ELG1 genotox	SMN2 splice enh	Rab9 promoter act	Luc counter	FLuc modulator
COc1cccc(/C=N/c2nc3ccccc3[nH]2)c1O	-3%	11%	.	-1%	.	19µM*
O=S(=O)(NCc1ccc(F)cc1)c1ccc(N2CCCCS2(=O)=O)cc1	.	.	.	.	.	-8%
COc1ccccc1CNC(=O)CCc1c(C)nc2c(c(C)nn2-c2ccc(C)c(C)c2)c1C	.	.	-7%	.	.	-7%
CCCC(=O)NCC(c1ccc2c(c1)OCO2)N1CCOCC1 (stereo not drawn)	.	.	.	.	.	0%
COc1cccc(-c2cc(NCc3cccs3)ncn2)c1	.	.	8.9µM*	.	-13%	.
O=C(Oc1ccc2c(c1)O/C(=C\c1ccncc1)C2=O)c1ccccc1	-8%	5%	13%	1%	-1%	-12%
COc1ccc(OCCOc2ccc(C)nc2[N+](=O)[O-])cc1	?	?	?	?	-4%	24µM*
CN(C)S(=O)(=O)c1ccc(C(=O)NCCS(=O)(=O)N2CCN(c3ccc(F)cc3)CC2)cc1	-4%	5%	.	-11%	.	2%
O=C(O)C1CC(=O)N(CCC23CC4CC(CC(C4)C2)C3)C(=Nc2ccccc2)S1 (stereo not drawn)	.	.	.	.	2%	.
COc1ccc(NC(=O)c2ccc3c(c2)OCO3)cc1Cl	0.89µM*	?	14µM*	1.4µM*	-10%	1.9µM*
Cc1ccc(/C=N/NC(=O)Nc2ccccc2)o1	2.5µM*	?	11µM*	3.2µM*	2%	11µM*
CCOc1ccc(CCNC(=O)c2cc(Nc3ccc(C)cc3C)nc3ccccc23)cc1OCC	.	.	-1%	.	.	?
Cc1nonc1C(=O)N/N=C/c1ccc(O)c(O)c1	-9%	3%	-11%	-14%	6.3µM*	?
COc1ccc(OC)c2[nH]c(C(=O)N/N=C/c3ccccc3O)cc12	-42%	?	.	-36%	.	?
Cc1ccc(C(=O)COC(=O)c2ccco2)cc1C	1%	23µM*	.	13%	.	1.5µM*
Cc1ccc(CN2C(=O)c3oc4ccc(C)cc4c(=O)c3C2c2ccc(O)cc2)cc1 (stereo not drawn)	.	.	18%	.	.	1%
Cc1ccc(Cl)cc1N1CCN(S(=O)(=O)c2ccc3c(c2)CCCN3C(=O)C2CCC2)CC1	.	.	.	.	.	0%
Cc1ccc(-c2cc(C(=O)N3CC(C)CC(C)C3)c3ccccc3n2)o1 (stereo not drawn)	1%	-1%	.	2%	.	12µM*
Cc1ccc(OCCOc2cccc3ccc(C)nc23)c([N+](=O)[O-])c1	6%	0%	18%	2%	0%	21µM*
c1ccc(OCCSc2nnnn2-c2ccccc2)cc1	2.5µM*	3.7µM*	16µM*	0.89µM*	-4%	2.7µM*
CN1CCN(S(=O)(=O)c2ccc(NC(=O)c3ccc(Br)s3)cc2)CC1	-3%	4%	12%	-6%	2%	-1%
O=C(COC(=O)/C=C/c1ccc(OC(F)F)cc1)Nc1cccc(S(=O)(=O)N2CCCC2)c1	0%	9%	.	-7%	.	19µM*
CC1CCC(C(C)C)C(=O)/C1=C/c1ccc(N)cc1 (stereo not drawn)	1.6µM*	?	.	1.6µM*	.	11µM*
CCn1cc2nc(SCc3cc(C)ccc3C)n(Cc3ccc(C)cc3)c(=O)c2n1	.	.	.	.	.	-8%
COC(=O)c1cnc(SCc2ccc(Cl)cc2)n1C	21%	10%	.	?	-1%	?
SMILES	NPC1 prom act	ELG1 genotox	SMN2 splice enh	Rab9 promoter act	Luc counter	FLuc modulator
COc1cccc(N2C(=O)CSC23C(=O)N(Cc2ccccc2)c2ccccc23)c1 (stereo not drawn)	.	.	.	.	.	1%
COC(=O)c1ccccc1NC(=O)c1cc2sccc2n1C	-4%	-1%	-2%	11%	20%	?
CN1CCN(C(=S)c2ccc(-c3cccc([N+](=O)[O-])c3)o2)CC1	2.2µM*	10µM*	.	2.2µM*	.	6.7µM*
CCOc1ccc(NC(=O)c2cnc(N3CCCCC3)c3ccccc23)cc1	.	.	.	.	.	11µM*
CCOc1ccccc1/C=N/Nc1ccccc1[N+](=O)[O-]	?	5%	.	3.5µM*	.	?
Cc1ccc(CNc2ccc(N3CCOCC3)cc2)s1	2.5µM*	4.1µM*	18µM*	3.5µM*	-11%	0.95µM*
